The values below come from PubChem BioAssay (Tox21).

Several values for one entry are separate records, joined by “and”; a condition that tells them apart may be missing. Equal values may be shown once. Records with an inconclusive call do not appear. More than one record can exist for a structure, and the calls need not agree. Activity calls are given as the source filed them. Unless noted, calls follow the shape of the full dose curve.

Test [1] can be described thus: Nuclear factor erythroid 2-related factor 2/antioxidant responsive element (Nrf2/ARE) small molecule agonists: qHTS cell viability counter screen in human keratinocytes (AID 1919968; active = well fitted curve in the direction sought with a large enough effect in the repeat runs; an effect the other way counts as inactive or inconclusive; also: nearly all actives have a fitted effect of over 55% in size). In outline: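 In human HaCaT keratinocytes stably expressing an ARE-driven luciferase, compound exposure lasted 23 h at 37 C under 5% CO2. Viable cells are quantified with a protease-based fluorogenic reagent (CellTiter-Fluor) read 1 h after addition.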

Test [2] can be described thus: Nuclear factor erythroid 2-related factor 2/antioxidant responsive element (Nrf2/ARE) small molecule agonists: luciferase reporter gene qHTS assay in human keratinocytes (AID 1919969). Also: nearly all actives have a fitted effect of over 35% in size. Also: potency is read from the fitted curve at half-maximal effect.
The target of test [3] is KiSS-1 receptor (Homo sapiens) (UniProt Q969F8). Put plainly: Human kisspeptin (KISS1R) small molecule agonists, calcium flux assay in KISS1R-HEK293 cells (AID 1920064; active = well fitted curve in the direction sought with a large enough effect in the repeat runs; an effect the other way counts as inactive or inconclusive). The essentials: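 Concentration-response testing used 15 concentrations in triplicate on human KISS1R-expressing HEK293 cells. Calcium-dependent fluorescence (Ex/Em 480/540) was followed kinetically for 3 min after compound transfer.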
Sequence of KiSS-1 receptor (Homo sapiens) (Q969F8 whole entry, looked up): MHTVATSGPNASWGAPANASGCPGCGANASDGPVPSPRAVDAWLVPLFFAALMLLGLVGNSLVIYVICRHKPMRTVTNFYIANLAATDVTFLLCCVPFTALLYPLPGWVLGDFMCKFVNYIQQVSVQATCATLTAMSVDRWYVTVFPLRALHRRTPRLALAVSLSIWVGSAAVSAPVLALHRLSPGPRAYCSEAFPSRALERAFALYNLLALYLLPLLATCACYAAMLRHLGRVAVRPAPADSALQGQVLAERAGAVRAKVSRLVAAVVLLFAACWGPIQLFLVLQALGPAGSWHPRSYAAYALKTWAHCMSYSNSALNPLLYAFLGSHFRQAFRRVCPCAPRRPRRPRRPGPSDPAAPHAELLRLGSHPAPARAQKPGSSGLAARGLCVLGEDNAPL

Test [4] is described as follows: p53 small molecule agonists, cell-based qHTS assay with human liver microsomes (AID 1963577).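 Also: p53 response element beta-lactamase reporter cells with liver microsomes plus NADPH.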 The essentials:
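In this qHTS, p53 response-element beta-lactamase cells receive test compound together with a microsome/NADPH activating system (0.5 mg/mL final each) and are incubated 16 h at 37 C before LiveBLAzer fluorescence detection.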

Test [5] in a line: p53 small molecule agonists, cell-based qHTS assay with rat liver microsomes (AID 1963578). In outline:
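Agonist mode in p53RE-bla reporter cells, with compounds co-incubated 16 h at 37 C alongside 0.5 mg/mL rat liver microsomes and 0.5 mg/mL NADPH (final), followed by a 2 h LiveBLAzer detection step.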

Test [6] in a line: p53 small molecule agonists, cell-based qHTS assay with human liver microsomes: qHTS cell viability counter screen (AID 1963579). Also: nearly all actives have a fitted effect of over 45% in size. The essentials:
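Metabolically activated exposure: compounds, human liver microsomes and NADPH (0.5 mg/mL final apiece) were added to p53RE-bla cells seeded 5 h earlier, left 16 h at 37 C, and then assessed for viability by CellTiter-Glo luminescence.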

Test [7] is described as follows: p53 small molecule agonists, cell-based qHTS assay with rat liver microsomes: qHTS cell viability counter screen (AID 1963580). Also: nearly all actives have a fitted effect of over 45% in size. In outline: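 Counter screen for cytotoxicity under metabolic activation: rat liver microsomes and NADPH, 0.5 mg/mL final each, added with compounds to p53RE-bla HCT-116 cells; 16 h at 37 C, then ATP luminescence read.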
A short description of test [8]: p53 small molecule agonists, cell-based qHTS assay: qHTS cell viability counter screen (AID 1963581). Also: nearly all actives have a fitted effect of over 45% in size. In outline: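 Luminescence from CellTiter-Glo, reflecting ATP content, serves as the cytotoxicity measure; it is taken after the 2 h reporter substrate step in HCT-116 p53RE-bla cells dosed for 16 h at 37 C.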
A short description of test [9]: p53 small molecule agonists, cell-based qHTS assay (AID 1963582; active = well fitted activation curve with a large enough effect in the signal ratio in the repeat runs, not every such curve was filed as active; the % refers to the signal ratio). In outline: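 After plating, p53RE-bla cells sat 5 h in the incubator; compounds or DMSO vehicle were pinned in; a 16 h incubation at 37 C followed; FRET substrate was added and, 2 h later at RT, fluorescence was measured.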
The target in test [10] is 5-hydroxytryptamine receptor 2A (Homo sapiens) (UniProt P28223). Put plainly: 5-hydroxytryptamine receptor 2A (HTR2A) small molecule antagonists, cell-based qHTS assay (AID 1963586). Also: nearly all actives have a fitted effect of over 45% in size. The essentials:
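CHO cells stably expressing human HTR2A were plated for 18 h at 37 C, then loaded with calcium dye for 1 h. Compounds were preincubated 5 min at room temperature before DOI (4 nM solution) was added. Kinetic fluorescence was read for 3 min.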

The target is the same in test [11]. Put plainly: 5-hydroxytryptamine receptor 2A (HTR2A) small molecule agonists, cell-based qHTS assay (AID 1963587). Also: nearly all actives have a fitted effect of over 30% in size. The essentials:
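HTR2A-CHO cells, plated 18 h at 37 C/5% CO2, dye-loaded 1 h at 37 C; compounds in DMSO added by pin tool (agonist mode). Intracellular calcium flux read as kinetic fluorescence on FDSS over 2 min at 1 s intervals.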

Test [12] has as its target Muscarinic acetylcholine receptor M1 (Homo sapiens) (UniProt P11229). Put plainly: Cholinergic receptor muscarinic 1 (CHRM1) small molecule antagonists, cell-based qHTS assay (AID 1963588). Also: nearly all actives have a fitted effect of over 40% in size. In outline:
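Compounds were tested at 15 concentrations in three independent runs. Dye-loaded CHRM1-CHO cells were exposed 5 min at room temperature before stimulation by acetylcholine added at 50nM. Intracellular calcium was read kinetically on FDSS for 3 min.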

The target is the same in test [13]. Put plainly: Cholinergic receptor muscarinic 1 (CHRM1) small molecule agonists, cell-based qHTS assay (AID 1963589). Also: nearly all actives have a fitted effect of over 35% in size. The essentials: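 Fluorescent calcium dye reports M1 activation in stably transfected CHO cells. Compounds, 15 concentrations, added after 1 h dye loading at 37 C; kinetic reading at 1 sec intervals.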
A short description of test [14]: cAMP Responsive Elements (CRE) small molecule agonists, cell-based qHTS assay (AID 1963590). In outline:
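Compound exposure lasted 3 h at 37 C/5% CO2 in CRE-bla HEK 293T cells grown in assay medium with 10% dialyzed FBS and 25 mM HEPES. Reporter signal came from LiveBLAzer B/G FRET substrate, 2 h, room temperature.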

Test [15] can be described thus: cAMP Responsive Elements (CRE) small molecule antagonists, cell-based qHTS assay (AID 1963591; active = well fitted inhibition curve with a large enough effect in the signal ratio in the repeat runs, not every such curve was filed as active; the % refers to the signal ratio). The essentials: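 Stimulation used NKH477 at a final 0.25 uM for 3 h in compound-treated CRE-bla HEK293T cells, seeded 18 h beforehand. Reporter activity was measured with LiveBLAzer B/G FRET substrate after 2 h at room temperature.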
Test [16] deals with Beta-2 adrenergic receptor (Homo sapiens) (UniProt P07550). The test is described as follows: Adrenergic beta2 receptor (ADRB2) small molecule antagonists, cell-based qHTS assay (AID 1963592). Also: series mostly up to about 92 µM; nearly all actives have a fitted effect of over 50% in size. In outline:
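Assay format: CHO-ADRB2 cells, 18-20hr seeding at 37C/5% CO2, then compound plus 1nM isoproterenol agonist mix for 0.5hr RT. Homogeneous time-resolved fluorescence cAMP detection after 1hr, expressed as 665/615 nm ratio.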

Test [17] shares this target. Put plainly: Adrenergic beta2 receptor (ADRB2) small molecule agonists, cell-based qHTS assay (AID 1963593).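 Also: CHO cells stably overexpressing human ADRB2.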 The essentials: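 CHO cells stably over-expressing ADRB2 were plated overnight at 37C, then dosed with compounds plus a stimulation mix containing 100uM IBMX and 25uM Ro-20-1724 for 0.5hr at room temperature. cAMP was measured by HTRF competition, 1hr.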
Test [18] has as its target D(2) dopamine receptor (Homo sapiens) (UniProt P14416). The test is described as follows: Dopamine D2 receptor (DRD2) small molecule agonists, cell-based qHTS assay (AID 1963594). Also: nearly all actives have a fitted effect of over 35% in size. The essentials:
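HEK293 cells stably expressing DRD2 were cultured 24 h at 37 C, then given Ro20-1724 (0.1 mM final) and compounds for 10 min at room temperature. NKH477 (200nM) was then added for 30 min. cAMP was read by HTRF.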

Test [19] has the same target. The test is described as follows: Dopamine D2 receptor (DRD2) small molecule antagonists, cell-based qHTS assay (AID 1963595; active = well fitted inhibition curve with a large enough effect in the signal ratio in the repeat runs, with a control signal flat; the % refers to the signal ratio). The essentials: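 HEK293 cells stably expressing DRD2, preincubated with 0.1 mM Ro20-1724 and compounds 10 min, were stimulated with 200 nM NKH477 plus 12 nM quinpirole for 30 min at room temperature; cAMP measured by HTRF (665/620 nm).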
Test [20] deals with Gonadotropin-releasing hormone receptor (Homo sapiens) (UniProt P30968). Put plainly: Human gonadotropin-releasing hormone receptor (GnRHR) small molecule agonists, calcium flux assay in GnRHR-HEK293 cells (AID 1920063). Also: nearly all actives have a fitted effect of over 35% in size. The essentials: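 Intracellular calcium rise is the read-out: engineered human GnRHR HEK293 cells, dye-loaded, are exposed to DMSO-dissolved compounds and fluorescence at Ex/Em 480/540 is tracked for 3 min.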
Sequence of Gonadotropin-releasing hormone receptor (Homo sapiens) (P30968 whole entry, looked up): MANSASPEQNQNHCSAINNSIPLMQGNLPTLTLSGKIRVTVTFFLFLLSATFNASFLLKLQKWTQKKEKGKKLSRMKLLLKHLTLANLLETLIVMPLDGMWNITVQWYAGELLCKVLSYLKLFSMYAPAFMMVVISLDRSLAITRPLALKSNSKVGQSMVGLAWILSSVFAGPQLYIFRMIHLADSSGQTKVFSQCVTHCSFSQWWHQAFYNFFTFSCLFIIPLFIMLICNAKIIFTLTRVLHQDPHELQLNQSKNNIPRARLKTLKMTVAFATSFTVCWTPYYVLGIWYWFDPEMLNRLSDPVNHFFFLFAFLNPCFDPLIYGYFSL

Sequence of Beta-2 adrenergic receptor (Homo sapiens) (P07550 whole entry, looked up): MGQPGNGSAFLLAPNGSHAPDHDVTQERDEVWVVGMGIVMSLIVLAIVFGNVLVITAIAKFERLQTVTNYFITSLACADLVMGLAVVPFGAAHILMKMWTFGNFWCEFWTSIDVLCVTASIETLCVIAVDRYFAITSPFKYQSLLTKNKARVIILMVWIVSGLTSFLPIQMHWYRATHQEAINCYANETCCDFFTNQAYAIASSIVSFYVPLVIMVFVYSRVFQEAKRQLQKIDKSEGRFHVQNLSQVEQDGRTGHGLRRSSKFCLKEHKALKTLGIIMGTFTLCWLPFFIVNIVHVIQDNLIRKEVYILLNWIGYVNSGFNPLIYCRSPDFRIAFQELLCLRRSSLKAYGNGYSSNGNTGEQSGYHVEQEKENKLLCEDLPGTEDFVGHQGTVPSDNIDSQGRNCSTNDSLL
Sequence of Muscarinic acetylcholine receptor M1 (Homo sapiens) (P11229 whole entry, looked up): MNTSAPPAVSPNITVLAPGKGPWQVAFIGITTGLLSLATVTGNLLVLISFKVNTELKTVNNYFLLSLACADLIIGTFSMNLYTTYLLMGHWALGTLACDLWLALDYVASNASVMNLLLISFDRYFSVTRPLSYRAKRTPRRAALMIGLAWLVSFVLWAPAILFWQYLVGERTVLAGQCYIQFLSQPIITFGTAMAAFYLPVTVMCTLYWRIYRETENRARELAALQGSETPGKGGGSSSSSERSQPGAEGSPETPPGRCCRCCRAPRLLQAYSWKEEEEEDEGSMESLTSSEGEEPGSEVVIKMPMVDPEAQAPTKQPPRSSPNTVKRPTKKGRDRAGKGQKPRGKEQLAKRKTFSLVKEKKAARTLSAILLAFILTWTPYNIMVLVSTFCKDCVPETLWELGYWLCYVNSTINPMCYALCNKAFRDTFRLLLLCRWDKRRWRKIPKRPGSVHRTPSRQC
Sequence of D(2) dopamine receptor (Homo sapiens) (P14416 whole entry, looked up): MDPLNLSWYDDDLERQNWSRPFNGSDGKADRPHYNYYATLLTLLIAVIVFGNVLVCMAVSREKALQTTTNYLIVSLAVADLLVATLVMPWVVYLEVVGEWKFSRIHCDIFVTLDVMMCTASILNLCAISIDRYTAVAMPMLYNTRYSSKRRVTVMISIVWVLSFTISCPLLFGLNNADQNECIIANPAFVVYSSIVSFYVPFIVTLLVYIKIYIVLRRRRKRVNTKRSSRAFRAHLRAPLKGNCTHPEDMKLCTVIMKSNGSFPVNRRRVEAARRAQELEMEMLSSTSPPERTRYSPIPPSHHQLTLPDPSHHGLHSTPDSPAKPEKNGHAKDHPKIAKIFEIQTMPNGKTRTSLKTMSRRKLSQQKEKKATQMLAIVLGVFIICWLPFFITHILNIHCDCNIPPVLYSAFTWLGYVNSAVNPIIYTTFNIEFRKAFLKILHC
Sequence of 5-hydroxytryptamine receptor 2A (Homo sapiens) (P28223 whole entry, looked up): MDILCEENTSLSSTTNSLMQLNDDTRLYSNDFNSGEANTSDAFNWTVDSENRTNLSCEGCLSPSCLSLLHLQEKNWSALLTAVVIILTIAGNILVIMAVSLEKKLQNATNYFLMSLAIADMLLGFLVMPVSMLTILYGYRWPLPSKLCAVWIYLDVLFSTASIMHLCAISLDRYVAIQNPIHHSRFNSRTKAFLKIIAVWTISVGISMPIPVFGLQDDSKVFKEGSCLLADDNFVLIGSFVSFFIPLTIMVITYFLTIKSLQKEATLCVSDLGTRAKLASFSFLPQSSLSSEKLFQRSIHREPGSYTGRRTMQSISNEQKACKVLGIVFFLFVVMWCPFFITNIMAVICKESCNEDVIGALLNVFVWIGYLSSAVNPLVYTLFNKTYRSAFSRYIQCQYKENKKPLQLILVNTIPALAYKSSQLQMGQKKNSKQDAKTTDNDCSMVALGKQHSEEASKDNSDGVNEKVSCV

Regarding `c1ccncc1`, the Potency entry in test [1], in test [2], in [3], in test [4], in test [5] and in test [6] was “inactive” each time. Moreover, the Potency entry in [7], in [8], in [9], in test [10], in test [11] and in [12] was “inactive” in each case. The Potency result in [13], in test [14], in test [15], in test [16], in test [17] and in test [18] was “inactive” each time. Also, the Potency result in [19] was “inactive”.

On to `CCCCCCCCCCCCO`, for which the Potency result in [1], in test [3], in [4], in [5], in test [6] and in test [7] was “inactive” in each case. The Potency result in [8], in test [9], in test [10], in [11], in test [12] and in test [14] was “inactive” in each case. In addition, the Potency entry in test [15], in [16], in [17], in test [18] and in [19] was “inactive” throughout. Also, the Potency entry in test [2] was “inactive and 67.8 µM (active)”.

Take `c1ccc2c(c1)[nH]c1ccccc12`: the Potency entry in [1], in test [2], in test [20], in test [4], in test [6] and in test [7] was “inactive” throughout. The Potency entry in test [8], in test [9], in test [10], in test [11], in test [12] and in [13] was “inactive” in each case. Besides, the Potency result in test [14], in test [15], in [16], in [18] and in [19] was “inactive” in each case.

For the compound `CCCCCCO`, the Potency entry in test [1], in test [2], in test [3], in test [4], in test [5] and in test [6] was “inactive” each time. Also, the Potency entry in [7], in [8], in test [9], in [10], in test [11] and in [12] was “inactive” throughout. Further, the Potency result in test [13], in test [14], in test [15], in [16], in [17] and in test [18] was “inactive” throughout. The Potency entry in test [19] is “inactive”.

On to `O=C(O)CCCCCCCCC(=O)O`, for which the Potency result in [1], in test [2], in test [3], in test [4], in [5] and in [6] was “inactive” throughout. The Potency result in test [7], in test [8], in test [9], in [10], in test [11] and in [12] was “inactive” in each case. Further, the Potency entry in [13], in [15], in test [16], in test [18] and in test [19] was “inactive” in each case.

In the case of `CC(C)OB(OC(C)C)OC(C)C`, the Potency result in test [1], in test [2], in test [3], in test [4], in test [5] and in test [6] was “inactive” each time. Further, the Potency entry in test [7], in test [8], in test [9], in [10], in [11] and in test [12] was “inactive” throughout. Also, the Potency result in test [13], in test [14], in [15], in test [16], in test [17] and in test [18] was “inactive” throughout. Besides, in test [19], the Potency entry is “inactive”.
